# Measured values taken from the supplement of paper PMC12282887.
# ± gives the standard deviation of the averaged measurements.
# Experiments:
# Assay in all cases: promoter activity interaction Z-score (Lux/OD deviation from empty-vector control); higher = stronger promoter induction by the compound
# [1] = system: E. coli BW25113 acrABp lux reporter
# How it was run: (§1)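 E. coli BW25113 (wild type or marA, soxS or rob deletion) carrying low-copy luxCDABE promoter reporters grew in 40 µl LB Lennox in 384-well plates at 37°C. Each compound was tested at four 1:2 dilutions in biological duplicates. OD600 and luminescence were read every 30 min for 12 h. Areas were taken over 0–8 h (wild type) or 1–9 h (mutants), and wells below 10% of median growth area were removed. The score is the Z-transformed residual of growth-normalised luminescence fitted against the empty-vector control.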
# [2] = system: E. coli BW25113 marRABp lux reporter
# How it was run: as §1
# [3] = system: E. coli BW25113 micFp lux reporter
# How it was run: as §1
# [4] = system: E. coli BW25113 ompFp lux reporter
# How it was run: as §1
# [5] = system: E. coli BW25113 robp lux reporter
# How it was run: as §1
# [6] = system: E. coli BW25113 soxSp lux reporter
# How it was run: as §1
# [7] = system: E. coli BW25113 tolCp lux reporter
# How it was run: as §1
# [8] = 4.8 µg/ml, genetic background: wild type
# [9] = 4.8 µg/ml, genetic background: ΔmarA
# [10] = 4.8 µg/ml, genetic background: Δrob
# [11] = 4.8 µg/ml, genetic background: ΔsoxS
# [12] = 9.5 µg/ml, genetic background: wild type
# [13] = 9.5 µg/ml, genetic background: ΔmarA
# [14] = 9.5 µg/ml, genetic background: Δrob
# [15] = 9.5 µg/ml, genetic background: ΔsoxS
# [16] = 19 µg/ml, genetic background: wild type
# [17] = 19 µg/ml, genetic background: ΔmarA
# [18] = 19 µg/ml, genetic background: Δrob
# [19] = 19 µg/ml, genetic background: ΔsoxS
# [20] = 38.1 µg/ml, genetic background: wild type
# [21] = 38.1 µg/ml, genetic background: ΔmarA
# [22] = 38.1 µg/ml, genetic background: Δrob
# [23] = 38.1 µg/ml, genetic background: ΔsoxS
smiles,measurement,setting,value
NC(N)=S [Thiourea],promoter activity interaction Z-score,[1]; [8],-0.187 ± 0.18
same,promoter activity interaction Z-score,[1]; [9],-0.399 ± 0.26
same,promoter activity interaction Z-score,[1]; [10],-0.36 ± 0.23
same,promoter activity interaction Z-score,[1]; [11],-0.569 ± 0.35
same,promoter activity interaction Z-score,[1]; [12],-0.18 ± 0.14
same,promoter activity interaction Z-score,[1]; [13],0.241 ± 0.33
same,promoter activity interaction Z-score,[1]; [14],0.0155 ± 0.17
same,promoter activity interaction Z-score,[1]; [15],-0.239 ± 0.4
same,promoter activity interaction Z-score,[1]; [16],-0.0387 ± 0.081
same,promoter activity interaction Z-score,[1]; [17],-0.48 ± 0.68
same,promoter activity interaction Z-score,[1]; [18],-0.186 ± 0.13
same,promoter activity interaction Z-score,[1]; [19],-0.351 ± 0.079
same,promoter activity interaction Z-score,[1]; [20],-0.113 ± 0.22
same,promoter activity interaction Z-score,[1]; [21],-0.12 ± 0.22
same,promoter activity interaction Z-score,[1]; [22],0.24 ± 0.064
same,promoter activity interaction Z-score,[1]; [23],-0.0892 ± 0.19
same,promoter activity interaction Z-score,[2]; [8],-0.23 ± 0.42
same,promoter activity interaction Z-score,[2]; [9],-0.11 ± 0.25
same,promoter activity interaction Z-score,[2]; [10],-0.246 ± 0.076
same,promoter activity interaction Z-score,[2]; [11],-0.231 ± 0.24
same,promoter activity interaction Z-score,[2]; [12],-0.161 ± 0.13
same,promoter activity interaction Z-score,[2]; [13],0.055 ± 0.11
same,promoter activity interaction Z-score,[2]; [14],-0.0456 ± 0.0082
same,promoter activity interaction Z-score,[2]; [15],-0.157 ± 0.14
same,promoter activity interaction Z-score,[2]; [16],-0.209 ± 0.12
same,promoter activity interaction Z-score,[2]; [17],-0.407 ± 0.02
same,promoter activity interaction Z-score,[2]; [18],-0.154 ± 0.11
same,promoter activity interaction Z-score,[2]; [19],-0.149 ± 0.038
same,promoter activity interaction Z-score,[2]; [20],-0.45 ± 0.34
same,promoter activity interaction Z-score,[2]; [21],-0.162 ± 0.17
same,promoter activity interaction Z-score,[2]; [22],-0.0285 ± 0.12
same,promoter activity interaction Z-score,[2]; [23],-0.0935 ± 0.032
same,promoter activity interaction Z-score,[3]; [8],-0.235 ± 0.23
same,promoter activity interaction Z-score,[3]; [9],-0.0756 ± 0.059
same,promoter activity interaction Z-score,[3]; [10],-0.0669 ± 0.076
same,promoter activity interaction Z-score,[3]; [11],-0.189 ± 0.15
same,promoter activity interaction Z-score,[3]; [12],0.261 ± 0.46
same,promoter activity interaction Z-score,[3]; [13],-0.0468 ± 0.13
same,promoter activity interaction Z-score,[3]; [14],-0.0323 ± 0.16
same,promoter activity interaction Z-score,[3]; [15],0.0238 ± 0.19
same,promoter activity interaction Z-score,[3]; [16],-0.293 ± 0.083
same,promoter activity interaction Z-score,[3]; [17],-0.144 ± 0.073
same,promoter activity interaction Z-score,[3]; [18],-0.0798 ± 0.19
same,promoter activity interaction Z-score,[3]; [19],-0.203 ± 0.18
same,promoter activity interaction Z-score,[3]; [20],-0.442 ± 0.33
same,promoter activity interaction Z-score,[3]; [21],-0.164 ± 0.059
same,promoter activity interaction Z-score,[3]; [22],-0.0862 ± 0.063
same,promoter activity interaction Z-score,[3]; [23],-0.341 ± 0.12
same,promoter activity interaction Z-score,[4]; [8],0.0411 ± 0.63
same,promoter activity interaction Z-score,[4]; [9],0.273 ± 0.023
same,promoter activity interaction Z-score,[4]; [10],0.0473 ± 0.84
same,promoter activity interaction Z-score,[4]; [11],-0.209 ± 0.4
same,promoter activity interaction Z-score,[4]; [12],0.331 ± 0.68
same,promoter activity interaction Z-score,[4]; [13],0.292 ± 0.32
same,promoter activity interaction Z-score,[4]; [14],0.271 ± 0.042
same,promoter activity interaction Z-score,[4]; [15],-0.0695 ± 0.25
same,promoter activity interaction Z-score,[4]; [16],0.307 ± 0.13
same,promoter activity interaction Z-score,[4]; [17],0.189 ± 0.15
same,promoter activity interaction Z-score,[4]; [18],-0.133 ± 0.22
same,promoter activity interaction Z-score,[4]; [19],-0.0487 ± 0.067
same,promoter activity interaction Z-score,[4]; [20],0.484 ± 0.11
same,promoter activity interaction Z-score,[4]; [21],0.567 ± 0.37
same,promoter activity interaction Z-score,[4]; [22],0.804 ± 0.41
same,promoter activity interaction Z-score,[4]; [23],0.352 ± 0.25
same,promoter activity interaction Z-score,[5]; [8],0.198 ± 0.54
same,promoter activity interaction Z-score,[5]; [9],-0.278 ± 0.4
same,promoter activity interaction Z-score,[5]; [10],-0.498 ± 0.88
same,promoter activity interaction Z-score,[5]; [11],-0.368 ± 0.72
same,promoter activity interaction Z-score,[5]; [12],0.517 ± 0.91
same,promoter activity interaction Z-score,[5]; [13],0.53 ± 0.53
same,promoter activity interaction Z-score,[5]; [14],-0.0465 ± 0.47
same,promoter activity interaction Z-score,[5]; [15],-0.206 ± 0.084
same,promoter activity interaction Z-score,[5]; [16],0.0253 ± 0.099
same,promoter activity interaction Z-score,[5]; [17],-0.564 ± 0.03
same,promoter activity interaction Z-score,[5]; [18],-0.172 ± 0.36
same,promoter activity interaction Z-score,[5]; [19],-0.633 ± 0.39
same,promoter activity interaction Z-score,[5]; [20],0.15 ± 0.3
same,promoter activity interaction Z-score,[5]; [21],-0.571 ± 0.48
same,promoter activity interaction Z-score,[5]; [22],0.0676 ± 0.18
same,promoter activity interaction Z-score,[5]; [23],-0.509 ± 0.51
same,promoter activity interaction Z-score,[6]; [8],-0.265 ± 0.12
same,promoter activity interaction Z-score,[6]; [9],-0.27 ± 0.0046
same,promoter activity interaction Z-score,[6]; [10],-0.311 ± 0.21
same,promoter activity interaction Z-score,[6]; [11],-0.36 ± 0.21
same,promoter activity interaction Z-score,[6]; [12],-0.21 ± 0.083
same,promoter activity interaction Z-score,[6]; [13],-0.161 ± 0.02
same,promoter activity interaction Z-score,[6]; [14],-0.36 ± 0.053
same,promoter activity interaction Z-score,[6]; [15],-0.318 ± 0.36
same,promoter activity interaction Z-score,[6]; [16],-0.205 ± 0.22
same,promoter activity interaction Z-score,[6]; [17],-0.41 ± 0.026
same,promoter activity interaction Z-score,[6]; [18],-0.292 ± 0.098
same,promoter activity interaction Z-score,[6]; [19],-0.397 ± 0.33
same,promoter activity interaction Z-score,[6]; [20],-0.492 ± 0.0079
same,promoter activity interaction Z-score,[6]; [21],-0.464 ± 0.087
same,promoter activity interaction Z-score,[6]; [22],-0.389 ± 0.024
same,promoter activity interaction Z-score,[6]; [23],-0.476 ± 0.5
same,promoter activity interaction Z-score,[7]; [8],-0.648 ± 0.31
same,promoter activity interaction Z-score,[7]; [9],-0.358 ± 0.66
same,promoter activity interaction Z-score,[7]; [10],0.771 ± 0.35
same,promoter activity interaction Z-score,[7]; [11],-0.943 ± 0.29
same,promoter activity interaction Z-score,[7]; [12],-0.618 ± 1.8
same,promoter activity interaction Z-score,[7]; [13],0.4 ± 0.71
same,promoter activity interaction Z-score,[7]; [14],0.609 ± 0.4
same,promoter activity interaction Z-score,[7]; [15],-0.368 ± 0.54
same,promoter activity interaction Z-score,[7]; [16],-0.0827 ± 0.073
same,promoter activity interaction Z-score,[7]; [17],-0.203 ± 0.14
same,promoter activity interaction Z-score,[7]; [18],-0.414 ± 0.69
same,promoter activity interaction Z-score,[7]; [19],0.14 ± 0.66
same,promoter activity interaction Z-score,[7]; [20],0.133 ± 0.26
same,promoter activity interaction Z-score,[7]; [21],-0.216 ± 0.12
same,promoter activity interaction Z-score,[7]; [22],0.188 ± 0.21
same,promoter activity interaction Z-score,[7]; [23],-0.969 ± 1.2
